# Measurements from PubChem BioAssay (NCATS).
# A number with no mark means an inactive call. Records with an inconclusive call do not appear. Where a call stands in place of a potency, no number is given. Active and inactive are the calls of the source. Unless noted, calls follow the shape of the dose curve; as a rule, active = well fitted curve in the direction sought with a large enough effect; inconclusive = small, poorly fitted or top-dose-only effect, or another doubt; inactive = no such curve, though single readings can be large; an effect the other way counts as inactive or inconclusive.
# Key:
# [1] = biological target: Furin (Homo sapiens) (UniProt P09958); assay: Furin counterscreen qHTS for Zika virus inhibitors (AID 1347149);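 also: purified recombinant full-length human furin enzyme at 5 nM; fluorescence gain from furin cutting a BOC-RVRR-AMC peptide substrate over 15 min; top concentration of the series differs between compounds; nearly all actives have a fitted effect of over 70% in size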
# Outline: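 Fluorogenic cleavage of BOC-RVRR-AMC (2 microM final, Km ~15 µM) was monitored (ex 340, em 450 nm) at 37C after 15 min RT preincubation of 5 nM furin with compounds in HEPES pH 7.0 buffer with CaCl2 and Triton X-100. Percent inhibition was fitted to a 4-parameter Hill curve.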
# [2] = tested on: Zika virus NS2B-NS3 protease; assay: Primary screen GU AMC qHTS for Zika virus inhibitors (AID 1347154); also: nearly all actives have a fitted effect of over 70% in size
# Outline: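 Unlinked Zika NS2B hydrophilic domain–NS3 protease complex at 25 nM in 10 mM Tris-HCl pH 8.0, 0.01% Tween 20, with an AMC peptide substrate. Fluorescence change (340/450 nm) over 15 min at room temperature, normalized to controls, fitted to 4-parameter Hill.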
# [3] = Vero cells viability qHTS for Zika virus inhibitors (AID 1347167)
# Outline: (§1)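 Cells seeded at 2.5 x 10^5 cells/mL in DMEM with 4% FBS and attached overnight at 37 degrees C, then exposed to compound for 24 to 48 hours. Viability read as ATP content by CellTiter Glo luminescence.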
# [4] = HepG2 cells viability qHTS for Zika virus inhibitors (AID 1347168)
# Outline: as §1
# [5] = Tertiary RLuc qRT-PCR qHTS assay for Zika virus inhibitors (AID 1347169); also: nearly all actives have a fitted effect of over 55% in size; also: potency is read from the fitted curve at half-maximal effect; as to activity change, negative = inhibition: top concentration of the series differs between compounds
# Outline: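 Inhibition of ZIKV-RLuc replication in Vero cells, read as Renilla luminescence 1-1.5 hrs after live-cell substrate addition, following 48-72 hrs infection at MOI 1-2 in presence of compound.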
# [6] = Primary qHTS for small molecule stabilizers of the endoplasmic reticulum resident proteome: Secreted ER Calcium Modulated Protein (SERCaMP) assay (AID 1508630); also: potency is read from the fitted curve at half-maximal effect
# Outline: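 GLuc-SERCaMP-expressing SH-SY5Y cells, pretreated 16 h with compound, are challenged with thapsigargin to empty ER calcium stores; after 4 h, coelenterazine is added directly to the medium and luminescence is imaged.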
# [7] = Counterscreen qHTS for small molecule stabilizers of the endoplasmic reticulum resident proteome: GLuc-NoTag assay (AID 1508627);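 also: SH-SY5Y cells given compound then 100 nM thapsigargin to empty ER calcium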
# Outline: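 SH-SY5Y cells stably expressing constitutively secreted GLuc without SERCaMP tag, exposed to compound for 19 hr, then to 100 nM thapsigargin for 4 hr at 37C. Medium luciferase was read by coelenterazine luminescence without lysis.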
# [8] = Confirmatory qHTS for small molecule stabilizers of the endoplasmic reticulum resident proteome: Secreted ER Calcium Modulated Protein (SERCaMP) assay (AID 1508628); also: potency is read from the fitted curve at half-maximal effect; nearly all actives have a fitted effect of over 40% in size
# Outline: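 SH-SY5Y cells stably expressing GLuc-SERCaMP, treated 16 h with compound (primary 1.53, 7.67, 38.3 uM; confirmation 11 concentrations, up to 76.6 uM), then 100 nM thapsigargin for 4 h. Secreted Gaussia luciferase in medium read by coelenterazine luminescence.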
# [9] = Cell Viability qHTS for small molecule stabilizers of the endoplasmic reticulum resident proteome (AID 1508629); settings: cell viability counter-screen, 100 nM thapsigargin for final 4 h;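 also: human SH-SY5Y neuroblastoma cells carrying the GLuc-SERCaMP reporter; compound exposure about 46 h in total before the viability read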
# [10] = biological target: Nucleoprotein (Lymphocytic choriomeningitis virus (strain Armstrong)) (UniProt P09992); assay: qHTS for Inhibitors of the Functional Ribonucleoprotein Complex (vRNP) of Lymphocytic Choriomeningitis Arenaviruses (LCMV): LCMV Primary Screen - GLuc reporter signal (AID 1347086; calls by dose curve; also: nearly all actives have a fitted effect of over 70% in size)
# [11] = Cytotoxicity counterscreen for inhibitors of SARS-CoV-2 cell entry (AID 1645845; calls by dose curve; also: nearly all actives have a fitted effect of over 50% in size)
# Outline: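 HEK293-ACE2 cells (Expi293F stably expressing human ACE2) seeded overnight, then compound for 1 h plus 48 h at 37C. Viability as ATP content by luminescence; normalized to wells with cells and media-only wells.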
# [12] = AP1 Signaling Pathway (AID 357; active = well fitted curve in either direction with a large enough effect, not every such curve was filed as active;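 also: ME-180 reporter cells stimulated with EGF at its EC50 level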)
# Outline: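 Read-out was the 460nm/530nm emission ratio (excitation 405nm) after CCF4 loading for 2.5 hours at room temperature. Cells carried an AP-1-driven beta-lactamase reporter, were stimulated with EC50 EGF plus compound for 5 hours, and AC50 values came from titrations.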
# [13] = NFAT Signaling Pathway (AID 444; active = well fitted curve in either direction with a large enough effect, not every such curve was filed as active;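 also: carbachol stimulus at about its EC50 of 1 µM final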); settings: Jurkat NFAT-bla M1, carbachol, beta-lactamase ratio, 5 h; at 38 µM (top of the series)
# Outline: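 Jurkat cells with NFAT-driven β-lactamase reporter and co-expressed M1 receptor, stimulated with carbachol (final 1 uM, ~EC50), compound titration, 5 h at 37 °C. CCF4 loaded 1 h at RT; 460/530 nm ratio gave %activity and AC50.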
# [14] = Stat Signaling Pathway (AID 446; active = well fitted curve in either direction with a large enough effect, not every such curve was filed as active;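 also: ME-180 cervical cancer cells given 40 pM IL-6 alongside compound; SIE-controlled beta-lactamase reporter measured as 460/530 nm FRET emission ratio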)
# Outline: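 IL-6/STAT signaling read in ME-180 cells via an SIE beta-lactamase reporter. Stimulus was 40 pM IL-6 (its AC50) for 5 hrs, so both activation and inhibition register.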
# [15] = biological target: Guanine nucleotide-binding protein G(i) subunit alpha-1 (Homo sapiens) (UniProt P63096); assay: qHTS Assay for Inhibitors of RGS12 GoLoco Motif Activity (Green Fluorophore) (AID 879);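 also: negative values mean loss of peptide binding seen as reduced polarization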
# Outline: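 Fluorescence polarization assay: 50 nM Gαi1 with 10 nM FITC-labeled RGS12 GoLoco peptide in 10 mM Tris pH 7.5, 150 mM NaCl, 0.1 mM GDP, 0.05% NP40, 10 min at room temperature with compound.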
# [16] = qHTS Assay for Identification of Small Molecule Antagonists for NFkB Signaling Pathway (AID 895; active = well fitted inhibition curve with a large enough effect in the signal ratio, with a control signal flat, not every such curve was filed as active; the % refers to the signal ratio)
# Outline: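 ME-180 NFkB-bla cells (beta-lactamase under NFkB response element), plated overnight, treated with compound then 10 pM TNF alpha (about EC50) for 5 hrs at 37 C. LiveBLAzer FRET read at 460/530 nm emission, 405 nm excitation.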
# [17] = biological target: Muscarinic acetylcholine receptor M1 (Rattus norvegicus) (UniProt P08482); assay: qHTS Assay for Antagonists of Acetylcholine Muscarinic M1 Receptor: Measurement of IP-One Response (AID 944); also: nearly all actives have a fitted effect of over 75% in size
# Outline: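 CHO cells stably expressing rat M1, pretreated 10 min with compound, then stimulated 30 min with carbachol at EC80 (200 nM) in LiCl-containing buffer pH 7.4; IP1 accumulation read by HTRF competition (665/620 nm).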
# [18] = biological target: Pyruvate kinase (Leishmania mexicana) (UniProt Q27686); assay: qHTS Validation Assay for Inhibitors of Leishmania Mexicana Pyruvate Kinase (AID 945)
# Outline: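 Eight-point qHTS titrations; enzyme 0.2 nM LmPYK (E451W mutant); substrates 0.5 mM PEP, 0.1 mM ADP; 7 mM MgCl2; 1 h room temperature; PKLight luminescence normalized to neutral control.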
# [19] = biological target: Pyruvate kinase PKM (Homo sapiens) (UniProt P14618); assay: qHTS Assay for Activators of Human Muscle Pyruvate Kinase (AID 954; active = well fitted curve in the direction sought with a large enough effect, not every such curve was filed as active)
# Outline: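 Enzyme was run at intermediate activity so both inhibitors and activators could be detected. ATP formed from ADP and PEP by 0.1 nM human PKM2 during a 1 h room-temperature incubation was quantified by coupled luciferase luminescence.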
# [20] = biological target: Alpha-galactosidase (Coffea arabica) (UniProt Q42656); assay: Counterscreen for Glucocerebrosidase Inhibitors: qHTS Assay for Coffee Bean alpha-Galactosidase at pH 4.5 (AID 957)
# Outline: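 Coffee bean enzyme (2 nM) with 80 uM 4-methylumbelliferyl alpha-D-galactopyranoside in 50 mM citric acid, 0.005% Tween-20, pH 4.5, 20 min at room temperature; compounds 0.7 nM–77 uM. Stopped at pH 10, fluorescence 365/440 nm; AC50 from Hill fits.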
# [21] = biological target: Alpha-galactosidase A (Homo sapiens) (UniProt P06280); assay: Counterscreen for Glucocerebrosidase Inhibitors: qHTS Assay for Human alpha-Galactosidase at pH 4.5 (AID 992)
# Outline: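 Read-out is 4-methylumbelliferone fluorescence (365 nm excitation, 440 nm emission) after a pH 10 NaOH/glycine stop. Reactions held 2 nM enzyme and 80 uM substrate at pH 4.5 for 20 min at room temperature.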
# [22] = biological target: alpha-glucosidase (Oryza sativa, rice) (UniProt Q653V4); assay: Counterscreen for Glucocerebrosidase Inhibitors: qHTS Assay for Rice alpha-Glucosidase at pH 5.0 (AID 997)
# Outline: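 Rice alpha-glucosidase (4 nM final) with 400 uM 4-methylumbelliferyl-alpha-D-glucopyranoside in citrate buffer pH 5.0, 20 min at room temperature, stopped at pH 10; fluorescence 365/440 nm, compounds 0.7 nM–77 uM, AC50 from Hill fits.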
# [23] = biological target: Alpha-galactosidase (Coffea arabica) (UniProt Q42656); assay: Counterscreen for Glucocerebrosidase Inhibitors: qHTS Assay for Coffee Bean alpha-Galactosidase at pH 5.9 (AID 998)
# Outline: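 Green coffee bean enzyme (2 nM) with 4-methylumbelliferyl alpha-D-galactopyranoside (80 uM) in 50 mM citric acid, 0.005% Tween-20, pH 5.9, 20 min at room temperature; compounds 0.7 nM–77 uM. Stopped at pH 10, fluorescence Ex365/Em440; Hill-fit AC50.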
# Sequence of Furin (Homo sapiens) (P09958 whole entry, looked up): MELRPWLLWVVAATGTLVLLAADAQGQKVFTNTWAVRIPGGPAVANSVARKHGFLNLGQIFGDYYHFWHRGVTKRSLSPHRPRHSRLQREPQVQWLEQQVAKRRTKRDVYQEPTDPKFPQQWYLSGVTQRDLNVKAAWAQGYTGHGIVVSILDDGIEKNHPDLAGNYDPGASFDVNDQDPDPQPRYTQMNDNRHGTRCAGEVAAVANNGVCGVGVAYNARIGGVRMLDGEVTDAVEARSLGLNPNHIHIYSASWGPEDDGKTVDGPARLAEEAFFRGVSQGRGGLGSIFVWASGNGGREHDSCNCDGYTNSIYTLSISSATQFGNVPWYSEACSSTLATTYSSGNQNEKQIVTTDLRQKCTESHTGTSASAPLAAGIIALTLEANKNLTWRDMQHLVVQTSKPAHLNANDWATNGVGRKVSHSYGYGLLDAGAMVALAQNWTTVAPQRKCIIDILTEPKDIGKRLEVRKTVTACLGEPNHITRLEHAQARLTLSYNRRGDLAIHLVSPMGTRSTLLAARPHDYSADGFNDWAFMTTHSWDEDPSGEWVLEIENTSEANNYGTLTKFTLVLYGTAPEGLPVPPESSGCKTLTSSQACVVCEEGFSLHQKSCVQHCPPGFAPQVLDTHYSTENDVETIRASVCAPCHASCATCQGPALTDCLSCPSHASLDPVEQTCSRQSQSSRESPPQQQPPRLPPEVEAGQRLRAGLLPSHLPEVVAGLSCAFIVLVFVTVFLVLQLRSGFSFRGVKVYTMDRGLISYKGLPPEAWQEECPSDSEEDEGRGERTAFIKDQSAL
# Sequence of Alpha-galactosidase (Coffea arabica) (Q42656 whole entry, looked up): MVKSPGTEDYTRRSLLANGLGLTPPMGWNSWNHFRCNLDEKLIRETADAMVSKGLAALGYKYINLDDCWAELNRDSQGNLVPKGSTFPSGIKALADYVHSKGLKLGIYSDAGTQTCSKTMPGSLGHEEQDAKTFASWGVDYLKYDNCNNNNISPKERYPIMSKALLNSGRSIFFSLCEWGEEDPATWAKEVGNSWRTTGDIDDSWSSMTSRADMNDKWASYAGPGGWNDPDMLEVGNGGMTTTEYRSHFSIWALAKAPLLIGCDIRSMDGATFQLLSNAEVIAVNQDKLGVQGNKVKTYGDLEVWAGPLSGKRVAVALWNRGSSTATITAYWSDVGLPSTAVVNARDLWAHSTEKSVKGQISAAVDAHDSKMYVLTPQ
# Sequence of Pyruvate kinase (Leishmania mexicana) (Q27686 2-499 E452W): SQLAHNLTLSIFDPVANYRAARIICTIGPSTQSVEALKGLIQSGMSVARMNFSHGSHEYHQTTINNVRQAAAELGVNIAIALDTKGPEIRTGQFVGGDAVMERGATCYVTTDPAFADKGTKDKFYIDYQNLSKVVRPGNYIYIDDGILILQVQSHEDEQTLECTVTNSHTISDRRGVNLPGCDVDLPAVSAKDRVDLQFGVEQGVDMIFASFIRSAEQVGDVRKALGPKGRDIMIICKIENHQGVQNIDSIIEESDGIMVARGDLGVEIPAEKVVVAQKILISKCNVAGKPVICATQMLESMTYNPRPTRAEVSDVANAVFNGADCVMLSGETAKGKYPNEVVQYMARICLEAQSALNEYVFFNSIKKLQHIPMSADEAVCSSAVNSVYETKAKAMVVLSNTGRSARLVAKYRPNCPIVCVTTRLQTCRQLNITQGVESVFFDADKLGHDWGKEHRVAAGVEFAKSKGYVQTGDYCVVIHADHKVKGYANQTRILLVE
# Sequence of Guanine nucleotide-binding protein G(i) subunit alpha-1 (Homo sapiens) (P63096 whole entry, looked up): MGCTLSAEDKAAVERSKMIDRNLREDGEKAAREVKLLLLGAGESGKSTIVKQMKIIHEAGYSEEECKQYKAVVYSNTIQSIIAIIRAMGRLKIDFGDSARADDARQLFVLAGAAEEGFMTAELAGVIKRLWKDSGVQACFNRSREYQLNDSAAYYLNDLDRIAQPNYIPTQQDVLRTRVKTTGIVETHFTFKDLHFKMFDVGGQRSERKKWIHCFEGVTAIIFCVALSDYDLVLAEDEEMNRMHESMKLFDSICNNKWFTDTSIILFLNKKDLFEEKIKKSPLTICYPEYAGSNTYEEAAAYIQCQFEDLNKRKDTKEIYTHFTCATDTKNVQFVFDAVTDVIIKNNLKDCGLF
# Sequence of Muscarinic acetylcholine receptor M1 (Rattus norvegicus) (P08482 whole entry, looked up): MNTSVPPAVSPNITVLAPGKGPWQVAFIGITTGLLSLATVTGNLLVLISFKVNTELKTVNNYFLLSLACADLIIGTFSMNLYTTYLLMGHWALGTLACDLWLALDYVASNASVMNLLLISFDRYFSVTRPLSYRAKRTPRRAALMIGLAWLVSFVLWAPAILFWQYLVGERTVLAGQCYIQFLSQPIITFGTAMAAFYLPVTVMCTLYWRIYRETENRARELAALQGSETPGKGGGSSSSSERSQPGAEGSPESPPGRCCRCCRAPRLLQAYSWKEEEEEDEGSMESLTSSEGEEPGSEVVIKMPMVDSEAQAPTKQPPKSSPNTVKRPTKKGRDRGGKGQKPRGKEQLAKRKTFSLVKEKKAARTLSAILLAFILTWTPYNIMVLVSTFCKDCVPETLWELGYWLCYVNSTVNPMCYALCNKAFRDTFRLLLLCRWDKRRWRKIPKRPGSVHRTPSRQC
# Sequence of Alpha-galactosidase A (Homo sapiens) (P06280 whole entry, looked up): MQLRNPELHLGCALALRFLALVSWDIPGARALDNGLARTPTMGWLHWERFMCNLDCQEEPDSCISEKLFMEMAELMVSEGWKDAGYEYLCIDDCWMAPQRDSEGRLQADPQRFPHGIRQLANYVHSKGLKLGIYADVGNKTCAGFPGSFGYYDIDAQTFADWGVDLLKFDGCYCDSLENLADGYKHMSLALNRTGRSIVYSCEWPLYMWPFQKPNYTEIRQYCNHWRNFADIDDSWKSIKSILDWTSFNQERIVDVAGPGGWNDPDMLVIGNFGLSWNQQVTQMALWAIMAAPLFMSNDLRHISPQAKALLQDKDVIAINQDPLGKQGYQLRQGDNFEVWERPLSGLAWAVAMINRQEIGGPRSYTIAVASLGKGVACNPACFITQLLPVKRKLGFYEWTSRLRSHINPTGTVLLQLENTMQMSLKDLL
# Sequence of Nucleoprotein (Lymphocytic choriomeningitis virus (strain Armstrong)) (P09992 whole entry, looked up): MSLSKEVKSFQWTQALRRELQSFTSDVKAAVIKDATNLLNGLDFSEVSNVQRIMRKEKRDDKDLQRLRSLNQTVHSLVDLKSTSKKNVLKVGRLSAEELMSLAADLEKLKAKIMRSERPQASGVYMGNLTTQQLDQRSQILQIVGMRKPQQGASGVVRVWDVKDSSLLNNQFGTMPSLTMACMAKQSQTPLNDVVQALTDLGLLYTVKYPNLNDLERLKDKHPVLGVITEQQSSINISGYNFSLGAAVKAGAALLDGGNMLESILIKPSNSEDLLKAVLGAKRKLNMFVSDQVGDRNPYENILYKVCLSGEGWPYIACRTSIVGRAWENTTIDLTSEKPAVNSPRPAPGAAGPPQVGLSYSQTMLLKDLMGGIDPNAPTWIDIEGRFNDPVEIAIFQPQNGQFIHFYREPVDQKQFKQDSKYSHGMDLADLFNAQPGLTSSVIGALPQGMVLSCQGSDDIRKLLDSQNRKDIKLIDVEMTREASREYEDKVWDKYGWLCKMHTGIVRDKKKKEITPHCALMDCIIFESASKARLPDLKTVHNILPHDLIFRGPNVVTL
# Sequence of Pyruvate kinase PKM (Homo sapiens) (P14618 whole entry, looked up): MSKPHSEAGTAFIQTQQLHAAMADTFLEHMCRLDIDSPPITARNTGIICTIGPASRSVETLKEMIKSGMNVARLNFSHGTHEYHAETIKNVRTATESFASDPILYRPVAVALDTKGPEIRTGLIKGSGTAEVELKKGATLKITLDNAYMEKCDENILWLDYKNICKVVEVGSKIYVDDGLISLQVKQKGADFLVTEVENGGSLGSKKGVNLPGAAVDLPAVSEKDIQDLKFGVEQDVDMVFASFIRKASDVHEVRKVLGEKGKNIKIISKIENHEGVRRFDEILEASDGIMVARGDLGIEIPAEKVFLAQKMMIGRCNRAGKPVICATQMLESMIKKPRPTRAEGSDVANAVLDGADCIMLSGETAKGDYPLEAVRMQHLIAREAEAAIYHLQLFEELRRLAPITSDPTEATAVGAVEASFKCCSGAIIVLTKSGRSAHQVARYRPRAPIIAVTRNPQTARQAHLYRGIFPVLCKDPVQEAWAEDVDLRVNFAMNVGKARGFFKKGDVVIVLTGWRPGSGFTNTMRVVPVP
smiles,measurement,setting,value
C[C@H]1O[C@@H](O[C@H]2[C@@H](O)C[C@H](O[C@H]3[C@@H](O)C[C@H](O[C@H]4CC[C@]5(C)C6CC[C@]7(C)[C@@H](C8=CC(=O)OC8)CC[C@]7(O)C6CC[C@@H]5C4)O[C@@H]3C)O[C@@H]2C)C[C@H](O)[C@@H]1O (stereo partly specified),Potency,[1],inactive
same,Potency,[2],inactive
same,Potency,[3],inactive
same,Potency,[4],inactive
same,Potency,[5],0.147 µM (active)
same,Potency,[6],inactive
CN1CC[C@@]23CCCCC2C1Cc1ccc(O)cc13 (stereo partly specified),Potency,[1],inactive
same,Potency,[3],inactive
same,Potency,[4],inactive
same,Potency,[5],inactive
same,Potency,[7],inactive
same,Potency,[8],3.98 µM (active)
same,max response,[9],30%
same,Potency,[6],35.5 µM (active)
COc1ccc(-c2coc3cc(O)cc(O)c3c2=O)cc1,Potency,[10],inactive
same,Potency,[11],inactive
CC1OC(O[C@H]2C[C@@H](O)[C@]3(CO)[C@H]4[C@H](O)C[C@]5(C)[C@@H](C6=CC(=O)OC6)CC[C@]5(O)[C@@H]4CC[C@]3(O)C2)C(O)C(O)C1O (stereo partly specified),Potency,[1],inactive
same,Potency,[3],inactive
same,Potency,[5],0.147 µM (active)
Oc1ccc2c3c1O[C@H]1c4[nH]c5ccccc5c4C[C@]4(O)[C@H](C2)N(CC2CC2)CC[C@@]314,outcome,[12],inactive
same,"activity change, negative = inhibition",[13],3.02%
same,outcome,[14],inactive
same,outcome,[15],inactive
same,Potency,[16],inactive
same,Potency,[17],inactive
same,outcome,[18],inactive
same,outcome,[19],inactive
same,outcome,[20],inactive
same,outcome,[21],inactive
same,outcome,[22],inactive
same,outcome,[23],inactive
